The supplement of paper PMC9262897, “Low-cost anti-mycobacterial drug discovery using engineered E. coli” (Nature Communications, 2022)
Structures can show the parent of a compound that is named as a salt. ± gives the standard deviation of the averaged measurements.

Test system: E. coli TESEC Mtb Alr
Test: growth (OD600 after 10 h); higher = more growth (less inhibition)
Settings: compound 0.1 mM
Experimental: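 TESEC Mtb Alr E. coli, or the Alr+ wild-type control, in 384-well plates with Prestwick library compounds at 0.1 mM and 1% DMSO, across arabinose induction levels of 1E3 to 1E7 nM. Growth is read as OD600 after 10 h at 37 °C in triplicate biological replicates.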

[1] = arabinose 1000 nM, raw OD600 reference: median of DMSO wells 0.294, cell-free background 0.041
[2] = arabinose 10000 nM, raw OD600 reference: median of DMSO wells 0.264, cell-free background 0.041
[3] = arabinose 100000 nM, raw OD600 reference: median of DMSO wells 0.201, cell-free background 0.041
[4] = arabinose 1000000 nM, raw OD600 reference: median of DMSO wells 0.193, cell-free background 0.041
[5] = arabinose 10000000 nM, raw OD600 reference: median of DMSO wells 0.146, cell-free background 0.041

SMILES	growth [1]	growth [2]	growth [3]	growth [4]	growth [5]
COc1ccc(C(=O)c2ccccc2O)c(O)c1 [Dioxybenzone]	0.116 ± 0.0049	0.124 ± 0.0053	0.107 ± 0.005	0.085 ± 0.0034	0.107 ± 0.0014
CC(=O)Nc1ccc(OCC(O)CNC(C)C)cc1 (stereo not given) [Practolol]	0.307 ± 0.0096	0.257 ± 0.0077	0.229 ± 0.04	0.19 ± 0.016	0.145 ± 0.0028
Cc1cc(O)c(C(=O)N[C@@H](C(=O)N[C@@H]2C(=O)N3C(C(=O)O)=C(CSc4nnnn4C)CS[C@H]23)c2ccc(O)cc2)cn1 [Cefpiramide]	0.3183 ± 0.00044	0.245 ± 0.0057	0.217 ± 0.015	0.208 ± 0.027	0.135 ± 0.0067
CO/N=C(\C(=O)N[C@@H]1C(=O)N2C(C(=O)O)=C(COC(C)=O)CS[C@H]12)c1csc(N)n1 [Cefotaxime sodium salt]	0.0388 ± 0.0013	0.0398 ± 0.00026	0.0388 ± 0.0013	0.04017 ± 0.00038	0.04007 ± 0.0004
Clc1cccc(Cl)c1NC1=NCCN1 [Clonidine hydrochloride]	0.289 ± 0.0065	0.261 ± 0.0058	0.201 ± 0.023	0.173 ± 0.0049	0.145 ± 0.011
Cn1cnc([N+](=O)[O-])c1Sc1ncnc2[nH]cnc12 [Azathioprine]	0.0771 ± 0.0059	0.0744 ± 0.0045	0.0829 ± 0.005	0.0691 ± 0.0013	0.0849 ± 0.0021
C#C[C@]1(O)CC[C@H]2[C@@H]3CCC4=C(CCC(=O)C4)[C@H]3CC[C@@]21C [Norethynodrel]	0.142 ± 0.0092	0.107 ± 0.0051	0.157 ± 0.0071	0.0575 ± 0.0014	0.089 ± 0.0065
O=C(c1ccc(F)cc1)C1CCN(CCn2c(=O)[nH]c3ccccc3c2=O)CC1 [Ketanserin tartrate hydrate]	0.251 ± 0.0083	0.27 ± 0.0047	0.221 ± 0.033	0.132 ± 0.0046	0.17 ± 0.0079
